Screens from PubChem BioAssay.
Hits are enriched below; roughly 3.7% of the tested compounds scored in any of these assays.
Tau ThT inhib: inhibitors of human tau fibril formation, thioflavin T binding. recombinant tau K18 P301L, heparin-induced fibrillization, ThT fluorescence. Potency, µM (titrated, usually from 57.4 µM), for the others: top-dose activity, negative = inhibition, usual class: inhibitors. hit rate 2.1% among 270,000; further: on the % scale 0 is the no-effect control and ±100 the full control effect; nearly all actives have a fitted effect of over 55% in size
Target sequence (P10636 561-689 P618L limits assumed): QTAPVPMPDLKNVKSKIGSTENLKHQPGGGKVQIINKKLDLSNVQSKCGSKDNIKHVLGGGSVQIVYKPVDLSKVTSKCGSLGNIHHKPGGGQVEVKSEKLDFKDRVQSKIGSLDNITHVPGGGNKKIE
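Tau K18 P301L fragment (15 uM unlabeled plus 0.24 uM Alexa 594-labeled) in 100 mM sodium acetate pH 7 with compound, fibrillization induced by 20 uM heparin for 6 hr at 37 C. Thioflavin T (30 uM) added, fluorescence read after 1 hr (ex 450, em 510 nm).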
Tau fluor counter: counter-screen for tau fibril formation inhibitors | tau K18 P301L (four-repeat tau fragment) Alexa594 fluorescence, heparin fibrillization | Potency, µM (doses to about 57.7 µM), without a hit: at the top dose activity change, negative = decrease | hit rate 0.93% among 280,000; further: on the % scale 0 is the no-effect control and ±100 the full control effect; nearly all actives have a fitted effect of over 55% in size
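Human K18 P301L tau (15 uM unlabeled plus 0.24 uM Alexa 594-labeled, final) in 100 mM sodium acetate pH 7 was mixed with compound and 20 uM heparin and incubated 6 hr at 37 C.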
HTT ATP protect: Huntington cell model cytoprotection by ATP luminescence; hit rate 0.14% among 230,000; Potency, µM (series often up to 56.4 µM), for the others: cytoprotection (ATP increase), actives largely listed as activators; AID 1471; PC12 HTT-Q103 induced, cytoprotection, ATP luminescence, 40 h; further: % of control where 0% means no effect; nearly all actives have a fitted effect of over 45% in size
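Cells were plated at 1500 per well in phenol red-free DMEM with 5% equine and 5% calf serum. Tebufenozide (100 nM final) and compounds were added, then ATPlite reagent, and luminescence was read.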
HTT aggregate: inhibitors of mutant huntingtin aggregate formation in PC12 cells | AID 1688 | PC12 HttQ103-GFP aggregates, Acumen cytometry, 40 h | hit rate 1.1% among 220,000 | Potency, µM (highest dose often 46.1 µM), for inactives: at the top dose activity change, negative = inhibition, usual class: inhibitors; further: on the % scale 0 is the no-effect control and ±100 the full control effect; nearly all actives have a fitted effect of over 60% in size
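Aggregate formation scored by laser-scanning cytometer (488 excitation, 500–530 emission) in lysed PC12 cells expressing Q103-GFP after 100 nM tebufenozide induction; library tested in dose series, with ATPLite reagent added in the multiplex.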
Tau fibril FP: blocks human tau fibril formation measured by polarization | P10636 | K18 P301L tau heparin fibrillization, Alexa594 FP, 6 h | Potency, µM (highest dose often 57.7 µM), without a hit: top-dose activity, negative = inhibition, actives largely listed as inhibitors | hit rate 0.39% among 280,000 | AID 1468; further: on the % scale 0 is the no-effect control and ±100 the full control effect; nearly all actives have a fitted effect of over 55% in size
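Human K18 P301L fragment (15 uM unlabeled plus 0.24 uM Alexa 594-labeled) in 100 mM sodium acetate pH 7 with compound, aggregation induced by 20 uM heparin for 6 hr at 37 C. ThT (30 uM) added for 1 hr, then Alexa 594 FP read.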
* = called active by the depositor; u = inconclusive; x = no result shown; ! = not active in a repeat; [ ] = another dose, or the depositor's remark. The call rests on the fitted dose curve; in most records, active means well fitted curve in the direction sought with a large enough effect; inconclusive means small, poorly fitted or top-dose-only effect, or another doubt; inactive means no such curve, though single readings can be large; an effect the other way counts as inactive or inconclusive. Potency means the concentration at half of the fitted maximal effect.

SMILES | Tau ThT inhib | Tau fluor counter | HTT ATP protect | HTT aggregate | Tau fibril FP
Cc1cc(C(=O)N/N=C/c2cc(N=Nc3ccccc3)ccc2O)n[nH]1 | 7.1µM* | u | 16%[10 µM] | u | 1%
COc1ccc(C2C3=C(CC(C)(C)CC3=O)Oc3ncn(Cc4ccccc4)c(=N)c32)cc1 (stereo unspecified) | -14% | -13% | 4µM* | -19% | 3%
Nc1c2c(nc3ccccc13)CCC[C@H]2O | x | x | 13%[1.9 µM] | x | x
COc1ccccc1N1CCN(/N=C/C=C/c2ccccc2[N+](=O)[O-])CC1 | 14µM* | u | 34%[10 µM] | 13%[9.22 µM] | 12%
Cc1cccc(Nc2nc(-c3ccccc3)c(C(=O)Nc3cccnc3)s2)c1 | u | u | 12%[10 µM] | 6.3µM* | u
COC(=O)c1nn(-c2ccc(OC)cc2)c(=O)cc1Sc1ccc(C)cc1 | -18% | -15% | -21%[10 µM] | -6% | -8%
CN(Cc1cccs1)c1ncnc2sccc12 | -17% | -19% | 1%[10 µM] | 3.2µM* | -3%
Fc1cccc(C[n+]2csc3ccccc32)c1 | 25µM* | -23% | 3% | -2% | u
O=C(N/N=C/C(Cl)=C/c1ccc([N+](=O)[O-])cc1)C(=O)Nc1ccccc1C(=O)O | 3.2µM* | u | -10%[10 µM] | 29%[9.22 µM] | -7%
CC1=CC(C)=Nc2ccc(C)cc2N1 | -19% | -5% | u | 0.89µM*! | 7%
Cc1ccccc1-n1c(C)cc(/C=N/Nc2ccc([N+](=O)[O-])cn2)c1C | 4.5µM* | u | -28% | 5% | 3%
Cc1ccc2c(c1)NC(=O)CC(c1ccccc1)=N2 | -1% | 1% | 27%[1.9 µM] | -12% | 3%
O=C(NN1C(=O)c2ccccc2NC1c1ccc([N+](=O)[O-])o1)c1ccc([N+](=O)[O-])cc1 (stereo unspecified) | 3.2µM* | u | 20% | u | u
Cc1ccn2c(Nc3ccc4c(c3)OCO4)c(-c3ccc(O)cc3)nc2c1 | u | 18µM*[quencher] | 12%[10 µM] | 21%[9.22 µM] | 3%
COc1cc(/C=C2/C(=O)NN(c3cccc(C)c3)C2=O)cc([N+](=O)[O-])c1O | 14µM* | -18% | x | x | 0%
CCc1cccc(C)c1NC(=O)CN1C(=O)c2c(c3ccccc3n2C)C1c1ccc(OC)cc1 (stereo unspecified) | -3% | -15% | x | x | -8%
COc1ccc(C(=O)N/N=C/c2cccc3cccnc23)cc1 | -17% | -4% | -89% | u | 3%
CCn1c(C(=O)Nc2cc(C)cc(C)c2)cc2sc(Cl)cc21 | -19% | -25% | x | x | -3%
COc1ccc(C(=O)CSc2nc(SC)ns2)cc1OC | -18% | -11% | -3%[0.074 µM] | -24% | 2%
CCCCNC(=O)c1sc(=S)n(-c2ccccc2OC)c1N | -10% | -6% | -4% | 3% | 3%
O=c1oc2ccccc2nc1/C=C(O)/C=C\c1ccccc1 | 28µM* | -26% | -1%[10 µM] | u | u
COc1ccc(O)c(-c2c(-c3ccc(Cl)cc3)n[nH]c2C)c1 | -13% | -28% | 1% | -17% | -5%
O=c1c(-c2cccs2)nc2cnc(N3CCNCC3)nc2n1Cc1cccs1 | x | x | -254% | x | x
COc1ccc(-c2nnc(NC(=O)c3ccccc3C)o2)cc1 | -5% | 9% | 3%[10 µM] | -1%[9.22 µM] | 5%
Cc1ccccc1Nc1nc(-c2sc(NC(=O)c3ccco3)nc2C)cs1 | u | u | 20%[10 µM] | -4% | 4%
SMILES | Tau ThT inhib | Tau fluor counter | HTT ATP protect | HTT aggregate | Tau fibril FP
Cc1ccc(-c2[nH]nc3c2C(c2ccoc2)C(C#N)=C(N)O3)cc1C (stereo unspecified) | 32µM* | u | 25% | 22% | u
CN(C)CN1CSC(=S)N(CN(C)C)C1 | x | x | -16%[10 µM] | x | x
Cc1c(C(=O)N(Cc2ccccc2F)C2CCS(=O)(=O)C2)oc2ccc(F)cc12 (stereo unspecified) | u | -25% | x | x | 6%
CC(=O)OCC(=O)c1c[nH]c2ccccc12 | -6% | -8% | -24% | -2% | -9%
COc1cccc(C2C3=C(Nc4[nH]n(-c5ccccc5)c(=O)c42)c2ccccc2C3=O)c1 (stereo unspecified) | 5µM* | u | -10%[10 µM] | 9% | 0%
O=C(Nc1nccs1)c1cc2c(s1)CCCCC2 | 7% | 9% | -69%[10 µM] | 13µM* | 7%
CS(=O)(=O)N(CC(=O)NCc1cccnc1)Cc1ccc(Cl)cc1 | -6% | 0% | 9%[0.074 µM] | -5% | 4%
N[C@H](Cc1c[nH]c2ccccc12)C(=O)O | -4% | -10% | -111% | 32µM* | -1%
CCOc1ccc2nc(NC(=O)c3nc(SCc4ccccc4F)ncc3Cl)sc2c1 | 13% | 17% | x | x | 8%
O=C(O)c1ccc(Nc2cc(Cl)c3nonc3c2[N+](=O)[O-])cc1 | 7.1µM* | u | u | u | -2%
Cc1cc(NS(=O)(=O)c2ccc(Nc3nc(-c4ccc(C)c(C)c4)cs3)cc2)no1 | -1% | 1% | -49%[10 µM] | 13% | -3%
COc1cccc([C@@H]2Oc3ccc(Br)cc3C(=O)[C@H]2OC(=O)N[C@H]2CCCc3ccccc32)c1 | -6% | -6% | 8% | x | -1%
COc1cc(C(c2c(C)[nH][nH]c2=O)c2c(C)[nH][nH]c2=O)cc([N+](=O)[O-])c1O | 14µM* | -25% | -18% | 12% | u
COc1ccc(/C=N/N2CCN(C)CC2)cc1O | 4% | 8% | -14%[10 µM] | -9% | -1%
CCc1[nH]nc2c1C(c1cccc(OC(=O)N3CCOCC3)c1)C(C#N)=C(N)O2 (stereo unspecified) | -8% | 4% | 1%[10 µM] | -13% | 7%
COc1ccc(C(=O)NCC(=O)N=Nc2c(O)n(Cc3ccccc3)c3ccccc23)cc1OC | u | -6% | 17%[1.9 µM] | u | 6%
CCOC(=O)c1ccc(OCC(=O)c2ccc(O)cc2O)cc1 | -13% | -21% | -6%[0.074 µM] | -3% | -1%
O=C1C2C3C=CC(C3)C2C(=O)N1/N=C/c1ccc(-c2ccccc2[N+](=O)[O-])o1 (stereo unspecified) | u | -12% | -46%[0.074 µM] | 2% | 6%
Oc1nc(Nc2ccccc2)sc1/C=C1\C=Nc2ccccc21 | 3.5µM* | 8.9µM*[quencher] | 2%[10 µM] | -22%[9.22 µM] | -14%
Cc1cccc(NC(=O)c2nc[nH]c2C(=O)N[C@@H](CC(C)C)C(=O)OC(C)(C)C)c1 | 8% | u | -10%[10 µM] | -24%[9.22 µM] | 13µM*
O=C(N=Nc1c(O)n(Cc2ccccc2)c2ccccc12)c1cc2ccccc2cc1O | 13µM* | -23% | -60%[10 µM] | -42% | u
O=C(CCC(=O)N1CC2CCCN2c2ccccc21)NCc1ccc(F)cc1 (stereo unspecified) | -13% | -15% | x | x | 13%
N[C@@H](CSCc1ccccc1)C(=O)O | x | x | -12%[10 µM] | x | x
CCc1nnc(SC(CC)C(=O)Nc2cccc(OC)c2)c2cc3oc(C)cc3n12 (stereo unspecified) | u | -19% | x | x | -10%
COc1ccc(N2C3=C(CC4=C2CC(C)(C)CC4=O)C(=O)CC(C)(C)C3)cc1 | 20µM* | -22% | -94% | 16%[9.22 µM] | u
COc1ccc(-c2noc(CN(C(=O)COc3cc(C)c(Br)c(C)c3)C(C)C)n2)cc1 | -5% | -20% | x | x | 0%
COc1ccc(OC)c(NC(=O)c2c(NCc3ccc(OC)c(OC)c3)sc3c2CCC(C)C3)c1 (stereo unspecified) | u | u | x | x | 0%
CO[C@@H]1COC(=O)[C@H](COCc2ccccc2)NC(=O)C/C=C\[C@@H](C)[C@H](OC)COC(=O)[C@H](COCc2ccccc2)NC(=O)C/C=C\[C@H]1C | -5%[11.5 µM] | -1%[11.6 µM] | 20%[10 µM] | x | 0%[11.6 µM]
